The values that follow come from PubChem BioAssay (EPA / NIEHS).

Test [1] is described as follows: CEETOX_H295R_DOC: CeeTox H295R High-throughput Steroidogenesis Assay for DOC (AID 2283439). The note with it: actives raise or lower the signal. The essentials:
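Secreted DOC was quantified from H295R media by HPLC-MS/MS after 48 h chemical exposure following 48 h forskolin (10 uM) prestimulation. Values were fitted in both directions relative to DMSO, the negative control and baseline.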

Test [2] can be described thus: CEETOX_H295R_PROG: CeeTox H295R High-throughput Steroidogenesis Assay for Progesterone (PROG) (AID 2283442).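 On AC50: human H295R adrenal cells primed with 10 µM forskolin before dosing.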 To be noted: actives raise or lower the signal. The procedure, abridged:
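H295R human adrenal cells were prestimulated with 10 uM forskolin for 48 h, then exposed to test chemical (0.1% DMSO final) for 48 h. Medium progesterone was MTBE-extracted and quantified by HPLC-MS/MS, with bidirectional fitting against DMSO.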

Read-out in test [3]: Tumor necrosis factor receptor superfamily member 6 (Homo sapiens) (UniProt P25445)
Description: LTEA_HepaRG_FAS: Life Technologies and Expression Analysis (LTEA) Assay for Fas cell surface death receptor (FAS) using HepaRG (AID 2283447). The note with it: mRNA level, 48 h; actives raise or lower the signal. The essentials:
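Differentiated HepaRG cells in serum-free induction medium were exposed 48 h to 8 half-log concentrations up to 100 uM in 0.5% DMSO, in duplicate. FAS mRNA was measured by qRT-PCR normalised to ACTB, GAPDH and POLR2A; bidirectional fit versus DMSO.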

Read-out in test [4]: Fatty acid synthase (Homo sapiens) (UniProt P49327)
Description: LTEA_HepaRG_FASN: Life Technologies and Expression Analysis (LTEA) Assay for Fatty Acid Synthase (FASN) using HepaRG (AID 2283448). To be noted: mRNA level, 48 h; actives raise or lower the signal. The procedure, abridged:
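Transcript-level assay: HepaRG liver cells are treated for 48 h across an eight-point range topping at 100 uM, and FASN mRNA, normalized to three housekeeping genes, is compared with DMSO controls in both directions.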

Read-out in test [5]: Cyclin Dependent Kinase Inhibitor 1A (CDKN1A), CDKN1A (gene 1026)
Description: LTEA_HepaRG_CDKN1A: Life Technologies and Expression Analysis (LTEA) Assay for Cyclin Dependent Kinase Inhibitor 1A (CDKN1A) using HepaRG (AID 2283450). To be noted: mRNA level, 48 h; actives raise or lower the signal. The procedure, abridged:
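Differentiated human HepaRG cells, pre-cultured 48 h, were exposed in duplicate for 48 h in serum-free induction medium to eight half-log concentrations up to 100 uM (0.5% DMSO). CDKN1A mRNA was measured by qRT-PCR, normalized to ACTB/GAPDH/POLR2A, bidirectionally fitted versus DMSO.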

Read-out in test [6]: catalase (CAT), CAT (gene 847)
Description: LTEA_HepaRG_CAT: Life Technologies and Expression Analysis (LTEA) Assay for catalase (CAT) using HepaRG (AID 2283452). The note with it: mRNA level, 48 h; actives raise or lower the signal. The procedure, abridged: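 HepaRG cells in serum-free induction medium, 0.5% DMSO vehicle, exposed 48 h in duplicate over 8 half-log concentrations from 100 uM. CAT mRNA measured by qRT-PCR, normalized to ACTB, GAPDH, POLR2A; bidirectional fit versus DMSO.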

Read-out in test [7]: flavin-containing dimethylaniline monooxygenases 3 (FMO3), FMO3 (gene 2328)
Description: LTEA_HepaRG_FMO3: Life Technologies and Expression Analysis (LTEA) Assay for flavin-containing dimethylaniline monooxygenases 3 (FMO3) using HepaRG (AID 2283453). The note with it: mRNA level, 48 h; actives raise or lower the signal. The procedure, abridged: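 HepaRG, 48 h exposure, 8-pt half-log series from 100 uM, 0.5% DMSO vehicle, duplicates; FMO3 transcript by Fluidigm TaqMan qRT-PCR, housekeeping-normalized; gain/loss fit vs DMSO.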

Read-out in test [8]: Cytochrome P450 (CYP1A1), CYP1A1 (gene 1543)
Description: LTEA_HepaRG_CYP1A1: Life Technologies and Expression Analysis (LTEA) Assay for Cytochrome P450 (CYP1A1) using HepaRG (AID 2283454). The note with it: mRNA level, 48 h; actives raise or lower the signal. The essentials:
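Differentiated HepaRG cells in serum-free induction medium were exposed in duplicate for 48 h to eight half-log concentrations up to 100 uM in 0.5% DMSO. CYP1A1 mRNA was quantified by TaqMan qRT-PCR, normalized to ACTB, GAPDH and POLR2A.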

Read-out in test [9]: CFLAR gene, CFLAR (gene 8837)
Description: LTEA_HepaRG_CFLAR: Life Technologies and Expression Analysis (LTEA) Assay for CFLAR gene using HepaRG (AID 2283455). To be noted: mRNA level, 48 h; actives raise or lower the signal. The procedure, abridged: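 Differentiated HepaRG cells in serum-free induction medium were exposed 48 h in duplicate to eight half-log concentrations up to 100 uM in 0.5% DMSO; mRNA measured by TaqMan qRT-PCR, normalized to ACTB, GAPDH, POLR2A; bidirectional fitting versus DMSO.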

Read-out in test [10]: Forkhead box O1 (FOXO1), FOXO1 (gene 2308)
Description: LTEA_HepaRG_FOXO1: Life Technologies and Expression Analysis (LTEA) Assay for Forkhead box O1 (FOXO1) using HepaRG (AID 2283456). To be noted: mRNA level, 48 h; actives raise or lower the signal. The procedure, abridged: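 Differentiated HepaRG cells, in serum-free induction medium with 0.5% DMSO, exposed 48 h in duplicate to 8-point half-log series from 100 uM. FOXO1 mRNA measured by TaqMan qRT-PCR, normalized to ACTB, GAPDH, POLR2A; bidirectional fit versus DMSO.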

Read-out in test [11]: growth arrest and DNA damage 45 (GADD45A), GADD45A (gene 1647)
Description: LTEA_HepaRG_GADD45A: Life Technologies and Expression Analysis (LTEA) Assay for growth arrest and DNA damage 45 (GADD45A) using HepaRG (AID 2283458). The note with it: mRNA level, 48 h; actives raise or lower the signal. The procedure, abridged:
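Human HepaRG liver cells are treated in duplicate for 48 h with chemicals in 0.5% DMSO, highest concentration 100 uM. Expression is read by qRT-PCR and analyzed in both directions against vehicle.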

Read-out in test [12]: Forkhead box O3 (FOXO3), FOXO3 (gene 2309)
Description: LTEA_HepaRG_FOXO3: Life Technologies and Expression Analysis (LTEA) Assay for Forkhead box O3 (FOXO3) using HepaRG (AID 2283459). To be noted: mRNA level, 48 h; actives raise or lower the signal. The procedure, abridged:
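Differentiated human HepaRG cells, 48 h post-plating, exposed in duplicate for 48 h in serum-free induction medium; 8-point half-log series from 100 uM in 0.5% DMSO. FOXO3 mRNA by TaqMan qRT-PCR, normalized to ACTB/GAPDH/POLR2A; bidirectional fit versus DMSO.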

Read-out in test [13]: ABC Transporter (ABCB1), ABCB1 (gene 5243)
Description: LTEA_HepaRG_ABCB1: Life Technologies and Expression Analysis (LTEA) Assay for ABC Transporter (ABCB1) using HepaRG (AID 2283460). To be noted: mRNA level, 48 h; actives raise or lower the signal. The procedure, abridged:
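HepaRG cells exposed in duplicate for 48 h in serum-free induction medium to eight half-log concentrations up to 100 uM in 0.5% DMSO. ABCB1 mRNA quantified by qRT-PCR, normalised to ACTB, GAPDH and POLR2A; fitted bidirectionally versus DMSO.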

Read-out in test [14]: growth arrest and DNA damage 45 (GADD45B), GADD45B (gene 4616)
Description: LTEA_HepaRG_GADD45B: Life Technologies and Expression Analysis (LTEA) Assay for growth arrest and DNA damage 45 (GADD45B) using HepaRG (AID 2283461). The note with it: mRNA level, 48 h; actives raise or lower the signal. The essentials:
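Differentiated HepaRG cells, plated 48 h then switched to serum-free induction medium, were exposed 48 h in duplicate to eight half-log concentrations from 100 uM in 0.5% DMSO; mRNA quantified by qRT-PCR, normalized to ACTB/GAPDH/POLR2A, bidirectional fit versus DMSO.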

Test [15] can be described thus: CEETOX_H295R_ESTRADIOL: CeeTox H295R High-throughput Steroidogenesis Assay for Estradiol (AID 2283440).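 Further: estradiol secreted into medium quantified by LC-MS/MS after dansyl derivatisation.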 To be noted: actives raise or lower the signal. The essentials:
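H295R adrenocortical cells were prestimulated with 10 uM forskolin for 48 h, then exposed to test chemical in 0.1% DMSO for 48 h. Medium estradiol was extracted with MTBE, dansyl-derivatized and quantified by HPLC-MS/MS; bidirectional fit versus DMSO.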

Test [16] can be described thus: CEETOX_H295R_ESTRONE: CeeTox H295R High-throughput Steroidogenesis Assay for Estrone (AID 2283441).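 Further: estrone secreted into medium measured by LC-MS/MS after dansyl derivatization.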 The note with it: actives raise or lower the signal. The essentials:
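H295R cells; 48 h forskolin (10 uM) prestimulation; 48 h compound exposure, 0.1% DMSO final. Medium estrone: MTBE extraction, dansyl derivatization, HPLC-MS/MS. Bidirectional fit vs DMSO.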

Read-out in test [17]: Cyclin D2 (CCND2), CCND2 (gene 894)
Description: LTEA_HepaRG_CCND2: Life Technologies and Expression Analysis (LTEA) Assay for Cyclin D2 (CCND2) using HepaRG (AID 2283449).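 Further: CCND2 transcript measured by TaqMan qRT-PCR and normalised to three housekeeping genes.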 To be noted: mRNA level, 48 h; actives raise or lower the signal. The procedure, abridged:
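Chemicals in 0.5% DMSO, eight half-log concentrations from 100 uM top, were applied in duplicate for 48 h to human HepaRG cells in serum-free induction medium. CCND2 mRNA by TaqMan qRT-PCR, normalised to ACTB/GAPDH/POLR2A; bidirectional fit versus DMSO.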

A short description of test [18]: CEETOX_H295R_TESTO: CeeTox H295R High-throughput Steroidogenesis Assay for Testosterone (TESTO) (AID 2283457). To be noted: actives raise or lower the signal. The essentials:
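H295R human adrenal cells in DMEM/F12 with ITS+ and Nu-Serum, exposed to chemicals for 48 h. Testosterone in medium measured by MTBE extraction, reverse-phase HPLC-MS/MS; bidirectional fit versus DMSO baseline. MTT viability checked in same wells.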

Read-out in test [19]: Cyclin D1 (CCND1), CCND1 (gene 595)
Description: LTEA_HepaRG_CCND1: Life Technologies and Expression Analysis (LTEA) Assay for Cyclin D1 (CCND1) using HepaRG (AID 2283451). To be noted: mRNA level, 48 h; actives raise or lower the signal. The procedure, abridged: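 Differentiated human HepaRG cells in serum-free induction medium were exposed 48 h to eight half-log concentrations up to 100 uM in 0.5% DMSO; mRNA quantified by TaqMan qRT-PCR, normalized to ACTB, GAPDH, POLR2A, fitted bidirectionally versus DMSO.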

Activity calls are given as the source filed them. How the source made its calls: active means hit-call score of the fitted dose curve at least 0.9, where 1 is the maximum; inactive means score below 0.9.

Fatty acid synthase (Homo sapiens), sequence (P49327 whole entry, looked up): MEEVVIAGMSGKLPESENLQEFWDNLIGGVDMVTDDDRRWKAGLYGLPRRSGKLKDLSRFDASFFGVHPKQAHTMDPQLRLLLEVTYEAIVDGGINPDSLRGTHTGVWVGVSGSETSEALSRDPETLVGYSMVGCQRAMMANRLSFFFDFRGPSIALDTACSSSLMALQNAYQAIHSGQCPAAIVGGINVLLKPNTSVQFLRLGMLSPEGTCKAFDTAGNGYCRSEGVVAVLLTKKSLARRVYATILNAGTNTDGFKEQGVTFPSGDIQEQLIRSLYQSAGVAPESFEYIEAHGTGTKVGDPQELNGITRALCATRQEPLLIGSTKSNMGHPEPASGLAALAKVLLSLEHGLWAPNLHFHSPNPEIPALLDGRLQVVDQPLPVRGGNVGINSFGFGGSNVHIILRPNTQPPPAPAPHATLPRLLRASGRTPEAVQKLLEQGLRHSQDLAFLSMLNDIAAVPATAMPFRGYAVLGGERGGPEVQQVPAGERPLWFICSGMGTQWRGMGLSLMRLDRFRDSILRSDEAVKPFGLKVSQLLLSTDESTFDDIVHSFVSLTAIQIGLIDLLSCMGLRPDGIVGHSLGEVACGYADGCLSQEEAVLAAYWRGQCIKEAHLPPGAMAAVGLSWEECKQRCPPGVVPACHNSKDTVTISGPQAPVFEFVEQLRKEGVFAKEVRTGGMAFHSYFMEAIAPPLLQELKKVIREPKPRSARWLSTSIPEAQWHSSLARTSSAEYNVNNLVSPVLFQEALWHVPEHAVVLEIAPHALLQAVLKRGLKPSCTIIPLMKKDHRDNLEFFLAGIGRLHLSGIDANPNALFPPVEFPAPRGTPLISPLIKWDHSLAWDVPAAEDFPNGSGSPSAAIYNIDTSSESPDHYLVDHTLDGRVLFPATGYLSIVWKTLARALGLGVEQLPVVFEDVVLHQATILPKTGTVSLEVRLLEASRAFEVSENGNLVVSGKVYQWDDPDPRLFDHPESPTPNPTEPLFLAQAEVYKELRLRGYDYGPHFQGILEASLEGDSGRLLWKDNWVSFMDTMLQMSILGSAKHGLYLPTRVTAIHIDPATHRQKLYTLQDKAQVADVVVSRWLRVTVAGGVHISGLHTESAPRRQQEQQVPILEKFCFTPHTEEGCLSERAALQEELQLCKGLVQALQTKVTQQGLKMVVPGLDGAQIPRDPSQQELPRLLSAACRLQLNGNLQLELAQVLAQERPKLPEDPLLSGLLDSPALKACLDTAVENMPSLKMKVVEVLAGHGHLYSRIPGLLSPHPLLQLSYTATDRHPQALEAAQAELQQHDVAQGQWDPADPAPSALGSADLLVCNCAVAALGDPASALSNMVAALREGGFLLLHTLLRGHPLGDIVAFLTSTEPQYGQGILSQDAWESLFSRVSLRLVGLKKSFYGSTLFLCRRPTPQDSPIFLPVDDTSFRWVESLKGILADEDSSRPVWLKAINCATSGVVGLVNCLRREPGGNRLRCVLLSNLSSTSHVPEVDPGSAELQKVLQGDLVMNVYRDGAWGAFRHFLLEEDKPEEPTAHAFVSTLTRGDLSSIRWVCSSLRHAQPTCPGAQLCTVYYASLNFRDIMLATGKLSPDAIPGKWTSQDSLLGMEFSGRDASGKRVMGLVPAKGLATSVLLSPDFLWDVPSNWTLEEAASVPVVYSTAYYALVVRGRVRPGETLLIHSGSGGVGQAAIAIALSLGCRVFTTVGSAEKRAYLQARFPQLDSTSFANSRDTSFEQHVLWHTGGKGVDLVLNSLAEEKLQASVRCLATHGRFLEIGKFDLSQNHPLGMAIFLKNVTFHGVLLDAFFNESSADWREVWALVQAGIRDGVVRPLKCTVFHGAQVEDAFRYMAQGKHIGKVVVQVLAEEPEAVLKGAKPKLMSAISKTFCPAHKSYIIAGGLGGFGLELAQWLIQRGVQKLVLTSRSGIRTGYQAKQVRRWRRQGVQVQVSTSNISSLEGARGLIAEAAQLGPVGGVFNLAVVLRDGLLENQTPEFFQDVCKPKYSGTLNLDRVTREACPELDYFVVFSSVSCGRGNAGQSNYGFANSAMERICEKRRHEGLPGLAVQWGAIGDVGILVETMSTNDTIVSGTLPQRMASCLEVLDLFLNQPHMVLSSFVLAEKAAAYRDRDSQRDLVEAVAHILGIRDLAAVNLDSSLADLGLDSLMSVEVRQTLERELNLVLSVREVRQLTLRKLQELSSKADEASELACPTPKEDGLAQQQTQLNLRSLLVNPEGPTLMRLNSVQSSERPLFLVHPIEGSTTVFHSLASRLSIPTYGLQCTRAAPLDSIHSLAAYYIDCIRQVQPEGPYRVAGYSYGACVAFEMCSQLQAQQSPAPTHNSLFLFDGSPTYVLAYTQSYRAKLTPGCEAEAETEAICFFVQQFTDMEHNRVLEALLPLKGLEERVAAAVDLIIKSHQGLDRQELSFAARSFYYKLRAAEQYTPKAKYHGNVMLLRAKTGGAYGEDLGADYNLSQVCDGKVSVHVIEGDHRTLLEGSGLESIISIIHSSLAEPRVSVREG

Consider `CCN(CC)C(=O)SCc1ccc(Cl)cc1`, for which the AC50 (usually the midpoint of the concentration-response curve, whichever way the signal moves) in test [1] was 22.6 µM (active); in test [8] it was 41.6 µM (active). Further, the outcome in test [2], in [3], in [4], in test [5], in test [6] and in test [7] was inactive. Further, the molecule was called inactive in test [9], in [10], in test [11], in test [12], in [13] and in [14].

Consider `O=[N+]([O-])/N=C1\NCCN1Cc1ccc(Cl)nc1`, for which the molecule was called inactive in test [1], in [15], in [16], in [2], in test [3] and in test [17]. Moreover, the call in test [10], in [18] and in test [14] was inactive. In addition, the AC50 is 20.6 µM (active) in test [4]; 12.2 µM (active) in test [5]; 39.8 µM (active) in [6]; 34.6 µM (active) in test [7]; 9.92 µM (active) in test [8]; 26.3 µM (active) in [9]. Moreover, the figures for the AC50 in test [11], in test [12] and in [13] were 23.6 µM (active), 26.9 µM (active) and 15.9 µM (active), respectively.

As to `CCC(C)Nc1c([N+](=O)[O-])cc(C(C)(C)C)cc1[N+](=O)[O-]` (centres undefined), the AC50 in test [1] was 87.1 µM (active); in test [2], 88.3 µM (active); in test [8], 12.9 µM (active); in [13], 13 µM (active). Besides, the molecule was classed as inactive in [15], in test [16], in test [3], in test [4], in test [17] and in [5]. Further, the outcome in [19], in test [6], in test [7], in test [9], in test [10] and in test [11] was inactive. Further, the molecule was classed as inactive in [12] and in test [14].

With `C[C@H]1[C@H](c2ccc(Cl)cc2)SC(=O)N1C(=O)NC1CCCCC1`, the call in test [1], in test [15], in test [16], in test [2], in [4] and in test [9] was inactive. The call in test [18] and in test [12] was inactive. Further, the AC50 was 90.5 µM (active) in [3]; 71.6 µM (active) in test [5]; 66.2 µM (active) in [6]; 75 µM (active) in test [7]; 14.9 µM (active) in test [8]; 83.2 µM (active) in test [10]. Moreover, the AC50 in [11] is 75.8 µM (active); in [13] it was 32.8 µM (active); in [14], 82.2 µM (active).

In the case of `CNC(=O)/C=C(\C)OP(=O)(OC)OC`, the molecule was classed as inactive in [1], in test [15], in test [16], in test [2], in [3] and in test [4]. In addition, the molecule was classed as inactive in test [17], in test [5], in [6], in test [7], in [8] and in test [9]. Further, the molecule was classed as inactive in [10], in test [11], in [12], in test [13] and in test [14].
